Inconclusive results are not listed. Unmarked numbers belong to inactive results. The source made the active and inactive calls. The call rests on the fitted dose curve; in most records, active means well fitted cell-killing curve with a large enough effect; inconclusive means small, poorly fitted or top-dose-only effect; inactive means flat fitted curve, though single readings scatter.
Potency means the concentration at half of the fitted maximal effect.

The nature of one assay: Cell Viability - LYMP2-014 (AID 983). Further: nearly all actives have a fitted effect of over 50% in size.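 On activity change, negative = cytotoxicity: plate controls were DMSO only for no effect and 92 µM tetraoctylammonium bromide for full effect.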 The following applies: LYMP2-014 lymphoblastoid cells, viability qHTS; series mostly up to 92.2 µM; activity change, negative = cytotoxicity: at the top concentration. The essentials: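 Quantitative HTS in lymphoblastoid cells: 24 hr compound exposure, then CellTiter-Glo ATP luminescence. Positive control was tetraoctylammonium bromide, 6.4pM to 92 uM.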
Turning to `CC(C)(C)CC(C)(C)c1ccc(OCCOCC[N+](C)(C)Cc2ccccc2)cc1`, the Potency was 31.6 µM (active).

As to `C[C@]12CC[C@@H]3c4ccc(O)cc4CC[C@H]3[C@@H]1CC[C@@H]2O`, the “activity change, negative = cytotoxicity” value was -29.7%.

Take `COC1=CC(=O)C[C@@H](C)[C@]12Oc1c(Cl)c(OC)cc(OC)c1C2=O`: the “activity change, negative = cytotoxicity” value was -13.8%.

For the molecule `C=CCc1ccc(O)c(OC)c1`, the “activity change, negative = cytotoxicity” value was -2.52%.

For `CC(=O)Oc1ccc(C(c2ccc(OC(C)=O)cc2)c2ccccn2)cc1`, the “activity change, negative = cytotoxicity” value is 5.47%.

Turning to `Oc1ccc(O)cc1`, the “activity change, negative = cytotoxicity” value is -28%.

On to `O=C(O)CCCCC(=O)O`, for which the “activity change, negative = cytotoxicity” value was -0.16%.

On to `CCCCCCc1ccc(O)cc1O`, for which the “activity change, negative = cytotoxicity” value is -3.98%.

Turning to `Nc1ccc(C(=O)O)cc1`, the “activity change, negative = cytotoxicity” value was -2.29%.

Take `CC(O)C(=O)O` (stereo not given): the “activity change, negative = cytotoxicity” value is -3.34%.

Take `O=c1ccc2ccccc2o1`: the “activity change, negative = cytotoxicity” value is -2.98%.

Turning to `NC(=NCCCCCCN=C(N)/N=C(\N)Nc1ccc(Cl)cc1)/N=C(\N)Nc1ccc(Cl)cc1`, the Potency was 39.8 µM (active).

Take `O=C1OC(c2ccc(O)cc2)(c2ccc(O)cc2)c2ccccc21`: the “activity change, negative = cytotoxicity” value was -15.5%.

Consider `CC/C(=C(/CC)c1ccc(O)cc1)c1ccc(O)cc1`, for which the “activity change, negative = cytotoxicity” value is -19.7%.

`COc1cccc2c1C(=O)c1c(O)c3c(c(O)c1C2=O)C[C@@](O)(C(=O)CO)C[C@@H]3O[C@H]1C[C@H](N)[C@H](O)[C@H](C)O1`: the Potency is 0.316 µM (active).

Turning to `CN(C)/N=N/c1nc[nH]c1C(N)=O`, the “activity change, negative = cytotoxicity” value was 0.905%.

The nature of a further assay: Cell Viability - LYMP2-016 (AID 984).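 Further: cells exposed to compound for 24 hours at 37 °C; nearly all actives have a fitted effect of over 55% in size.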 On activity change, negative = cytotoxicity: on the % scale 0 is the no-effect control and ±100 the full control effect. As to conditions: LYMP2-016 lymphoblastoid cell viability, qHTS; series mostly up to 92.2 µM; activity change, negative = cytotoxicity: at the top concentration. The essentials: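 Human lymphoblastoid LYMP2-016 cells, 2500 per well, treated with compounds for 24 h at 37 C. Viability read as intracellular ATP by CellTiter-Glo luminescence after 30 min at room temperature; AC50 from Hill fits of concentration-response.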
For `CC(C)(C)CC(C)(C)c1ccc(OCCOCC[N+](C)(C)Cc2ccccc2)cc1`, the Potency was 31.6 µM (active).

Take `C[C@]12CC[C@@H]3c4ccc(O)cc4CC[C@H]3[C@@H]1CC[C@@H]2O`: the “activity change, negative = cytotoxicity” value is -15.1%.

Regarding `C=C(CC)C(=O)c1ccc(OCC(=O)O)c(Cl)c1Cl`, the Potency is 39.8 µM (active).

On to `COC1=CC(=O)C[C@@H](C)[C@]12Oc1c(Cl)c(OC)cc(OC)c1C2=O`, for which the “activity change, negative = cytotoxicity” value was -14.5%.

As for `C=CCc1ccc(O)c(OC)c1`, the “activity change, negative = cytotoxicity” value is 1.12%.

`CC(=O)Oc1ccc(C(c2ccc(OC(C)=O)cc2)c2ccccn2)cc1`: the “activity change, negative = cytotoxicity” value was -10.8%.

For `Oc1ccc(O)cc1`, the “activity change, negative = cytotoxicity” value was -23.8%.

Regarding `O=C(O)CCCCC(=O)O`, the “activity change, negative = cytotoxicity” value is -6.94%.

For `CCCCCCc1ccc(O)cc1O`, the “activity change, negative = cytotoxicity” value was -15%.

`Nc1ccc(C(=O)O)cc1`: the “activity change, negative = cytotoxicity” value was -7.18%.

With `CC(=O)O[C@]1(C(C)=O)CC[C@H]2[C@@H]3C[C@H](C)C4=CC(=O)CC[C@]4(C)[C@H]3CC[C@@]21C`, the Potency was 39.8 µM (active).

`CC(O)C(=O)O` (stereo not given): the “activity change, negative = cytotoxicity” value was -6.07%.

For the molecule `O=c1ccc2ccccc2o1`, the “activity change, negative = cytotoxicity” value was -4.25%.

As for `NC(=NCCCCCCN=C(N)/N=C(\N)Nc1ccc(Cl)cc1)/N=C(\N)Nc1ccc(Cl)cc1`, the Potency is 50.1 µM (active).

Regarding `O=C1OC(c2ccc(O)cc2)(c2ccc(O)cc2)c2ccccc21`, the “activity change, negative = cytotoxicity” value is -6.57%.

For the molecule `CC/C(=C(/CC)c1ccc(O)cc1)c1ccc(O)cc1`, the “activity change, negative = cytotoxicity” value is -23.1%.

Consider `COc1cccc2c1C(=O)c1c(O)c3c(c(O)c1C2=O)C[C@@](O)(C(=O)CO)C[C@@H]3O[C@H]1C[C@H](N)[C@H](O)[C@H](C)O1`, for which the Potency is 0.251 µM (active).

As for `Oc1c(Cl)cc(Cl)cc1Sc1cc(Cl)cc(Cl)c1O`, the Potency is 39.8 µM (active).

Consider `CN(C)/N=N/c1nc[nH]c1C(N)=O`, for which the “activity change, negative = cytotoxicity” value was -2.93%.

For the origin of these results see PubChem BioAssay (NCATS).
